DRD3 antagonist – blocks the human D3 dopamine receptor | D3R cells, DiscoveRx beta-arrestin luminescence, antagonist mode; active compounds read low | max response, negative = inhibition, % | hit rate 2.5% among 360,000; in the data active = max response below about -50%; inconclusive = no clear call, values can overlap the other calls; note: % is set by controls: 0 for no effect and ±100 for the full control effect
Target sequence (P35462 whole entry, looked up): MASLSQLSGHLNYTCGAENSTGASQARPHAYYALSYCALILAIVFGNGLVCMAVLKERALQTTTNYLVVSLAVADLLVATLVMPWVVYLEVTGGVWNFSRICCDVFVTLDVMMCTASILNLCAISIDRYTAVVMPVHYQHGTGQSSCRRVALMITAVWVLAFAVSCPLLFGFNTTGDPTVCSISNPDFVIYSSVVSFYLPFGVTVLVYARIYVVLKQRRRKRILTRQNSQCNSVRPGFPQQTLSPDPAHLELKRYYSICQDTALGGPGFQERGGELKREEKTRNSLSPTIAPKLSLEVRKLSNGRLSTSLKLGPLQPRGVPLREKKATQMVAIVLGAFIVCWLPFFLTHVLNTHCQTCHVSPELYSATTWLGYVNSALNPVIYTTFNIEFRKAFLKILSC
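Cells expressing the human receptor were seeded at 1500 cells/well, incubated overnight at 37 degrees C in 5% CO2, then exposed to library compounds with dopamine controls for 90 minutes at 37 degrees C before luminescent detection.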
DRD3 agonist – agonists of human D3 dopamine receptor | P35462 | D3R DiscoveRx beta-arrestin cells, luminescence, 90 min | max activation, % | hit rate 0.58% among 410,000 | AID 652048; in the data active = max activation above about 30%; note: 0% is about no effect
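Agonist-mode cell screen: cells plated at 1500/well and incubated overnight at 37 °C, then exposed to library compounds for 90 min at 37 °C. Detection reagent was added for 30–60 min at room temperature, and luminescence was read.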
DT40 TDP1 CPT – DT40-hTDP1 cell growth loss with CPT | chicken DT40 Tdp1-/-;hTDP1 cells + 20 nM CPT, ATP luminescence, 48 h | Potency, µM (top dose mostly 46.2 µM), inactives show top-dose activity change, negative = growth inhibition, actives largely listed as inhibitors | hit rate 12% among 420,000 | AID 686979; note: potency is the fitted concentration of half-maximal effect; % is set by controls: 0 for no effect and ±100 for the full control effect; nearly all actives have a fitted effect of over 55% in size
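Chicken DT40 Tdp1-/- cells complemented with human TDP1, 400 cells/well, exposed to compounds plus 20 nM camptothecin for at least 48 h at 37 C; viability read as ATP content by CellTiter-Glo luminescence.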
TDP1 cell noCPT – qHTS for Inhibitors of human tyrosyl-DNA phosphodiesterase 1 (TDP1): qHTS in cells in absence of CPT; DT40 Tdp1-/- hTDP1 cells, no CPT, ATP luminescence, 48 h; AID 686978, 2013; Potency, µM (series often up to 46.2 µM), for the others: top-dose activity change, negative = growth inhibition, hits mostly inhibitors; hit rate 15% among 420,000; note: potency is the fitted concentration of half-maximal effect; % is set by controls: 0 for no effect and ±100 for the full control effect; nearly all actives have a fitted effect of over 55% in size
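Luminescent ATP content (CellTiter-Glo) served as the growth readout. Knockout chicken DT40 cells expressing human TDP1 were exposed to compounds without camptothecin for a minimum 48 hr at 37 °C.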
IL1B secr inh – blocks inflammasome-driven IL-1 beta release; AID 743279; THP-1 LPS/ATP IL-1B secretion, AlphaLISA, 16 h; active compounds read low; activity change, % at 57.5 µM; hit rate 4.7% among 360,000; in the data active = activity change below about -50%; inconclusive = mostly about -30% to -49%; note: % is set by controls: 0 for no effect and ±100 for the full control effect
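Secreted IL-1B measured by AlphaLISA bead assay after 16 h compound exposure of THP-1 cells; compounds (final up to 57.5 uM) added 1 h before LPS (250 ng/mL) and ATP (1.25 mM) stimulation; lower signal means less secretion.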
ClpP mod – qHTS Assay for Activators of ClpP | Potency, µM (titrated, usually from 57.5 µM), inactives show at the highest dose activity change, negative = active | ATP-dependent Clp protease proteolytic subunit (Bacillus subtilis (strain 168)), P80244 | purified B. subtilis ClpP, FRET peptide cleavage, 20 min | hit rate 1.9% among 340,000; active = well fitted falling curve with a large enough effect; inconclusive = small, poorly fitted or top-dose-only effect; inactive = no such curve, though single readings can be large or run the other way; note: potency is the fitted concentration of half-maximal effect; the source files actives as falling curves though it sought activators and does not explain the sign; nearly all actives have a fitted effect of over 65% in size
Target sequence (P80244 whole entry, looked up): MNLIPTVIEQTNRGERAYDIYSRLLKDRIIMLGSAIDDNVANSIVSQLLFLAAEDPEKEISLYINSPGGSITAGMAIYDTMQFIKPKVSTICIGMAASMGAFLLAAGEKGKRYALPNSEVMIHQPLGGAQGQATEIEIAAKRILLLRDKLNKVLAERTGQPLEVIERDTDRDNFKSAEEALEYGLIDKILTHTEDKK
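Buffer: 100 mM Tris/HCl pH8, 100 mM KCl, 0.05% low protease BSA, 2.5% glycerol, 0.01% Tween-20. ClpP 10 microg/mL final; 20 min RT; delta FRET normalized to ADEP and DMSO controls.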
The depositor's hits bear a star; ? = inconclusive; . = no result given; ! = not active in a repeat. This is a sample that favours compounds with a hit; in the whole collection about 21% have one here. Unless noted, calls come from the whole dose curve; as a rule, active = well fitted inhibition curve with a large enough effect; inconclusive = small, poorly fitted or top-dose-only effect; inactive = flat fitted curve, though single readings scatter.

SMILES	DRD3 antagonist	DRD3 agonist	DT40 TDP1 CPT	TDP1 cell noCPT	IL1B secr inh	ClpP mod
COc1ccc2c(CC(=O)Nc3ccc(C)cc3)coc2c1	.	-11.5	?	-21.2%	.	-9.5%
Cc1c(C(=O)Nc2cc(S(=O)(=O)N3CCOCC3)ccc2N2CCOCC2)oc2ccccc12	2.6	-1.3	18.4µM*	?	-8.5	?
CN(C)c1ccc(-c2ccnc3c2CC(C)(C(=O)NCC2CC2)O3)cc1 (centres undefined)	0.0	3.8	5.17µM*	5.17µM*	19.9	4.6%
COc1ccc(-c2cc(C)no2)cc1S(=O)(=O)NCc1ccc(OC(C)C)cc1	5.9	19.0	?	18.4µM*!	49.4	1.0%
CC1=CC2=C(OC1N(C)C)c1cccc3cccc(c13)C2=O (centres undefined)	-51.6*	-10.6	-28.0%	?	-10.5	-0.8%
S=C(SSC(=S)N1CCOCC1)N1CCOCC1	-23.3	-2.5	0.0461µM*	0.0259µM*	17.2	0.5%
CCN(CC)CCCNC(=O)c1ccc(OCC(=O)Nc2ccccc2C(F)(F)F)c(OC)c1	-1.0	-4.1	?	?	-62.0*	.
O=C(NCC(c1ccc2c(c1)OCO2)N1CCOCC1)c1cccc(Cl)c1 (centres undefined)	.	-22.6	?	?	.	-0.8%
Cc1cc(Cl)cc(Cl)c1OCCN1CCCC1	-12.0	-13.6	0.6%	6.8%	-24.9	-0.5%
CCCCN1CC(COCc2ccccc2)Oc2cccc(Oc3ccc(C)cc3)c2S1(=O)=O (centres undefined)	-20.6	-12.5	8.2µM*	7.31µM*	16.3	-4.8%
COc1ccccc1CC(=O)NC1CCN(Cc2ccccc2)CC1	-23.3	-22.4	-3.7%	0.3%	-2.0	-4.0%
COc1cccc(C2CC(=O)Nc3c2c(=O)[nH]c2ncnn32)c1OC (centres undefined)	.	-11.6	.	.	.	-0.2%
CCc1ccc(Nc2ncnc3c2cnn3-c2cc(Cl)ccc2C)cc1	.	-4.2	?	-80.9%	.	-10.0%
CC(C)c1ccc(CNC(=O)c2ccc(N3CCCC3)c(NC(=O)NCc3ccc(F)cc3)c2)cc1	.	-4.7	?	?	.	-7.4%
CC(C)NC(=S)N=Nc1c(O)[nH]c2ccc([N+](=O)[O-])cc12	-19.3	-0.2	?	?	32.2	.
CNS(=O)(=O)c1cccc(C(=O)Nc2cccnc2)c1	-57.4*	-22.6	-4.1%	-21.9%	2.0	-4.1%
CSc1ccc(COC(=O)c2cc([N+](=O)[O-])ccc2N2CCOCC2)cc1	-23.8	-24.1	0.0411µM*	0.0259µM*	-9.2	-1.3%
CCOCCCNC(=O)Nc1cc(C(=O)NCc2ccc(C(C)C)cc2)ccc1N1CCCC1	.	-7.6	25.9µM*	?	.	?
CCc1cc2c(N3CCN(c4ccccc4)CC3)ncnc2s1	-22.6	7.4	13µM*	11.6µM*	-17.5	-3.4%
O=C(CSc1nnc(-c2cccnc2)n1CCN1CCCCC1)Nc1cccc(Cl)c1	-2.7	-3.0	11.2%	?	4.6	15.8µM*
CCOC(=O)c1c(C)[nH]c(C(=O)OCC(=O)Nc2cc(C)nn2-c2ccccc2)c1C	10.1	5.4	?	18.4µM*	-10.6	-2.1%
COc1ccccc1CC(=O)Nc1ccc2nc(N3CCC(C)CC3)cc(C)c2c1	.	-4.2	-21.3%	?	.	4.3%
CCN1CCN(CCCNC(=O)C2CCN(c3nnc(-n4cccc4)s3)CC2)CC1	7.9	-2.3	-11.5%	10.2%	5.6	-0.4%
COc1ccc(C(CC(=O)O)c2cc(OC)c(OC)c(OC)c2)cc1OC (centres undefined)	2.0	0.4	-15.0%	-19.3%	18.9	31.6µM*
CCN1C(=O)[C@H]2[C@@H](c3ccc(C)cc3)N[C@]3(CCCN(Cc4ccc(F)cc4)C3=O)[C@H]2C1=O	-24.5	-5.3	?	?	2.5	-2.8%
SMILES	DRD3 antagonist	DRD3 agonist	DT40 TDP1 CPT	TDP1 cell noCPT	IL1B secr inh	ClpP mod
COc1cc(NC(=O)c2cccnc2)ccc1NC(=O)c1ccccc1Cl	5.7	4.6	5.4%	?	-65.7*	.
O=C(C[C@@H]1C/C=C/CC[C@@H](Cc2ccc(F)cc2)C(=O)O[C@H](c2ccccc2)CNC1=O)NCCO	-4.7	0.7	?	?	24.2	-1.4%
CCOC(=O)N1CCN(C(=O)c2ccc3c(c2)NC(=O)/C(=C\c2cccc(C)c2)S3)CC1	-8.3	7.8	?	13µM*	-25.2	-12.0%
CCOC(=O)c1sc2ccccc2c1S(=O)(=O)N1CCN(c2cccc(C)c2)C(C)C1 (centres undefined)	.	3.7	?	?	.	-0.6%
COc1ccc(/C=C(/NC(=O)c2ccco2)C(=O)N2CCc3ccccc32)cc1OC	6.4	-0.8	7.6%	-18.5%	16.6	.
O=C(O)c1ccc(Oc2ccc(C(F)(F)F)cn2)cc1	-23.4	-15.1	4.8%	-8.9%	0.0	.
COc1ccc(S(=O)(=O)N2CCCCCC2)cc1NC(=O)Cc1cc(OC)c(OC)c(OC)c1	9.6	2.8	-3.5%	?	0.0	0.6%
CC(C)c1ccc(NC(=S)N2CCCC(c3ccc(F)cc3)=N2)cc1	-13.6	-3.3	?	29.1µM*	-20.3	.
CC[C@@H](C)[C@@H]1CN([C@@H](C)CN2CCC[C@H]2CN2C(N)=NC[C@H]2CC(C)C)C(=N)N1CCc1ccc(Cl)c(Cl)c1	-27.8	-18.1	?	?	?	-2.1%
Cc1ccc(C(=O)NCC(c2ccco2)N2CCc3ccccc32)cc1 (centres undefined)	-21.6	2.6	10.3µM*	13µM*	?	-1.2%
FC(F)(F)c1ccccc1-c1nc(NC2CCNCC2)c2ccccc2n1	.	.	14.6µM*	?	.	.

High-throughput results from PubChem.
